# NS1 function inh – influenza NS1 inhibition; AID 2326; hit rate 0.4% among 270,000; Potency, µM (highest dose often 46.1 µM), without a hit: at the top dose activity, positive = more growth; calls by dose curve; also: actives are rising curves; nearly all actives have a fitted effect of over 50% in size
#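 Growth recovery, yeast-based: influenza A NS1 expressed in S. cerevisiae causes slow growth, and suppressors are detected by OD600. The parent strain without NS1 is used as positive control.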
# AMA1 RON2 block – inhibitors of Plasmodium falciparum AMA1-RON2 interaction. Potency, µM (highest dose often 58.2 µM), for the others: top-dose activity change, negative = inhibition, most hits filed as inhibitors. hit rate 0.2% among 360,000. AlphaScreen AMA1-biotinylated RON2 peptide binding;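 also: 0% = vehicle wells and -100% = peptide control; nearly all actives have a fitted effect of over 45% in size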
#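 AMA1 (3D7) with his tag at 25 nM final met compounds first, then biotinylated RON2 peptide at 25 nM; detection used donor plus acceptor beads, 10 µg/mL apiece, read by AlphaScreen after 30 min at room temperature.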
# RE007 growth inh – less growth of the S. pombe RE007 Vpr strain; S. pombe RE007 Vpr strain, BacTiter-Glo ATP luminescence, 24 h; Potency, µM (highest dose often 92.2 µM), inactives show at the top dose activity change, negative = less growth, actives largely listed as inhibitors; hit rate 0.21% among 360,000; AID 651644; active = well fitted falling curve with a large enough effect; inconclusive = small, poorly fitted or top-dose-only effect; inactive = no such curve, though single readings can be large or run the other way; also: % is scaled to controls: 0 for no effect and ±100 for the full control effect; nearly all actives have a fitted effect of over 50% in size
#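 Fission yeast RE007 carrying one integrated HIV-1 vpr copy, seeded at OD 0.01 in PMG+AL medium with 23 nL pinned compound. Grown 24 h at 30 degrees; viability read by BacTiter-Glo luminescence after 5 min.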
# LmPK inh – inhibitors of Leishmania mexicana pyruvate kinase; purified LmPK, Kinase-Glo ATP luminescence, 1 h; hit rate 0.37% among 290,000; AID 1721; Potency, µM (highest dose often 57.5 µM), inactives show top-dose activity change, negative = inhibition, usual class: inhibitors; also: % is scaled to controls: 0 for no effect and ±100 for the full control effect
# Target sequence (Q27686 whole entry, looked up): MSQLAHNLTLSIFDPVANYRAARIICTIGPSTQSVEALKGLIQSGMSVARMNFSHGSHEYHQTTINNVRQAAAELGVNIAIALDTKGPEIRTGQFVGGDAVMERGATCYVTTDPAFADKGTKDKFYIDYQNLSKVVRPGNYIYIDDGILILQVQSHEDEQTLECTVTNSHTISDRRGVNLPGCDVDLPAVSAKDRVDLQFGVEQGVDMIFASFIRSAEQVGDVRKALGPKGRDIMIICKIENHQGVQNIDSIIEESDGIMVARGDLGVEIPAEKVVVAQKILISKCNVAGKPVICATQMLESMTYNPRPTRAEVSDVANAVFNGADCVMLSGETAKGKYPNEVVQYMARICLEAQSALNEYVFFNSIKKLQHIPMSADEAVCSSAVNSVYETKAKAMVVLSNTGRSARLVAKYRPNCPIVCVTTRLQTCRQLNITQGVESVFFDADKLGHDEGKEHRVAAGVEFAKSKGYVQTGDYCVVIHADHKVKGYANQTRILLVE
#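 Screened at intermediate enzyme activity to detect both inhibitors and activators: LmPK at 0.1 nM, with a 0.5 nM enzyme column as activation reference. PEP 0.5 mM, ADP 0.1 mM; ATP detected by luminescence after 1 h.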
# TbPYK inhibitor – inhibitors of Trypanosoma brucei pyruvate kinase. TbPYK enzyme, Kinase-Glo Plus ATP luminescence, 45 min. Potency, µM (highest dose often 76.8 µM), for the others: at the top dose activity, negative = inhibition, most hits filed as inhibitors. Q57TT1. hit rate 0.12% among 410,000; also: % is scaled to controls: 0 for no effect and ±100 for the full control effect; nearly all actives have a fitted effect of over 50% in size
#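 Activity of T. brucei pyruvate kinase was followed by Kinase-Glo Plus luminescence after the enzyme reacted 45 min at room temperature with 130 uM ADP (final) and substrate. Test compounds were added before ADP at multiple concentrations.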
# * = called active by the depositor; ? = inconclusive; . = no result given; ! = not confirmed by another sample; [ ] = remark or other dose. An excerpt weighted towards active compounds, which were near 0.92% of everything screened. Unless noted, calls follow the shape of the dose curve; as a rule, active = well fitted curve in the direction sought with a large enough effect; inconclusive = small, poorly fitted or top-dose-only effect, or another doubt; inactive = no such curve, though single readings can be large; an effect the other way counts as inactive or inconclusive. Potency is read from the fitted curve at half-maximal effect.
SMILES,NS1 function inh,AMA1 RON2 block,RE007 growth inh,LmPK inh,TbPYK inhibitor
Cc1ccc(N2Cc3ccccc3C2=O)cc1,-41%,2%,?,?,?
CCCCc1nc2c(c3c1C[C@H](C)OC3)CN(C(=O)Nc1cccc(C#N)c1)CC2,.,.,.,-4%[11.5 µM],.
O=C(N/N=C/c1cccnc1)c1[nH]ncc1Br,6%,30%,-27%,18µM*,-13%
Cc1csc(SCC(=O)Nc2nccs2)n1,.,-1%,-16%,.,-18%
O=c1cc2oc3cc(O)c(O)cc3c(-c3ccccc3O)c-2cc1O,1%,1.1µM*,.,-21%,-20%
CN(Cc1ccccc1)c1cc2c(c3c1ccn3C)C1CCC2C1 (stereo unspecified),.,16µM*,-8%,.,-8%
CCN(CC)C(=O)[C@@H]1C=C2c3cccc4[nH]cc(c34)C[C@H]2N(C)C1,.,.,.,.,-7%
CN(C)c1nc(Oc2ccc(=O)[nH]n2)nc(N2CCOCC2)n1,11%,1%,-3%,2%,-2%
N#CCCCC[N+]12CN3CN(CN(C3)C1)C2,0%,.,.,.,.
O=C(/C=C/c1ccc([N+](=O)[O-])cc1)c1cccnc1,-23%,-15%,16µM*,-3%,-20%
Nc1ccccc1-c1nnc(SCc2ccccc2Cl)[nH]c1=O,-71%,2%,-16%,3%,-5%
O=C(c1cccs1)N1CCc2ccccc21,-28%,8%,-27%,?,-7%
COc1ccccc1CNS(=O)(=O)c1ccc2c(c1)NC(=O)C(C)C(=O)N2 (stereo unspecified),.,.,.,.,-2%
Cc1nn(-c2ccccc2)c2nc(C3CC3)cc(C(=O)Nc3cccc(F)c3)c12,.,.,.,.,-6%
Cc1ccc(CSc2nc3ccc(NC(=O)COc4ccccc4)cc3s2)cc1,.,.,.,.,-9%
N#CC1(NC(=O)COC(=O)c2cc(O)c3ccccc3c2O)CCCCC1,.,-7%,?,.,28µM*
COc1ccc(-n2sc3ccccc3c2=O)cc1,.,-3%,-87%,.,11µM*
CCOC(=O)Nc1ccc(NCc2ccc(F)cc2)nc1N,?,48%,-12%,.,32µM*!
Cn1c(NCc2ccccc2F)nc2ccccc21,.,.,.,.,-6%
CN(Cc1ccccc1)c1ccc2cc(S(=O)(=O)N3CCCCC3)ccc2n1,.,.,.,.,0%
c1coc(-c2nnc(-c3ccco3)nn2)c1,9%,16µM*,14µM*,?,-23%
CCCN1C(=O)S/C(=C\c2ccc(N3CCOCC3)cc2C)C1=O,5µM*,.,.,6%,.
Cc1ccc(N2C(=O)C3C4C=CC(CNC(=S)N5CCN(c6ccccn6)CC5)(O4)C3C2=O)cc1 (stereo unspecified),.,-5%,4µM*,0%,-10%
Cc1cccc(-n2c(CNC(=O)c3ccc(S(=O)(=O)N4CCCCC4)cc3)n[nH]c2=S)c1,10%,68%,5%,10%,7.9µM*
COc1ccc(-c2cc(C(=O)NCc3cccs3)no2)cc1OC,-20%,.,.,.,.
CC(C)COC(=O)NCC12C=CC(O1)C1C(=O)N(c3ccc(Cl)cc3)C(=O)C12 (stereo unspecified),-135%,-16%,1.6µM*,-21%,-23%
Cc1ccc(S(=O)(=O)N(C)/N=C/c2ccc(N(C)C)cc2)cc1,-11%,25µM*,-3%,-5%,-2%
CC(=O)c1ccc(-n2c(-c3cc(-c4ccsc4)n[nH]3)n[nH]c2=S)cc1,.,49%,1%,20µM*,?
CCOc1cccc(C=Nc2cc(C)cc(C)c2O)c1O,-70%,81%,3%,22µM*,-11%
